A selection: hits, their analogues and other compounds. The true share with any hit is near 17%.
HepG2 tox = qHTS for Inhibitors of TGF-b: Cytotox Counterscreen; 410,000 compounds, 0.76% hits; Potency, µM (doses to about 46.1 µM), without a hit: at the top dose activity change, negative = cytotoxicity, hits mostly cytotoxic; HepG2 CAGA-GFP viability, ATP luminescence, 18 h; AID 588856, 2011
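CellTiter-Glo luminescence gave cytotoxicity after 18 hours at 37 degrees C. The cells were HepG2 CAGA-GFP in 1% FBS DMEM, stimulated with 500 pg/mL TGF-beta after compound addition. %Activity was normalised to no-cell wells (complete cell-killing) and DMSO (no toxicity), and curves were fitted and classified.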
TGFb SMAD3 inh = qHTS for Inhibitors of TGF-b | HepG2 CAGA-GFP TGF-b/SMAD3 reporter, GFP fluorescence, 18 h; TGF-beta stimulated, 500 pg/mL final | Potency, µM (series often up to 46.1 µM), inactives show at the top dose activity, negative = inhibition, most hits filed as inhibitors | 410,000 compounds, 1.2% hits | AID 588855, 2011; note: % is set by controls: 0 for no effect and ±100 for the full control effect; nearly all actives have a fitted effect of over 65% in size
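Read-out: total well GFP (ex488/em500-530) summed from mean per-cell fluorescence. Cells: HEPG2 CAGA-GFP, 1% FBS DMEM, 18 h at 37 degrees C with 500 pg/mL final TGF-beta. Unstimulated wells served as the full-inhibition control; stimulated DMSO wells = 0%.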
ATXN2 expr inh = Primary qHTS for Inhibitors of ATXN expression | HEK-293 ATXN2-luciferase reporter, luminescence, 24 h | Potency, µM (top dose mostly 57 µM), for inactives: top-dose activity change, negative = inhibition, most hits filed as inhibitors | 360,000 compounds, 0.72% hits | AID 1745845, 2022; note: % is set by controls: 0 for no effect and ±100 for the full control effect; nearly all actives have a fitted effect of over 55% in size
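qHTS (up to 57 uM final) was run with 24 h compound exposure of reporter cells at 37 °C. Each well was multiplexed: SteadyGlo luminescence measured ATXN2-luciferase expression after a fluorogenic Gly-Phe-AFC viability readout (25 uM final).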
TDP1 cell CPT = qHTS for Inhibitors of human tyrosyl-DNA phosphodiesterase 1 (TDP1): qHTS in cells in presence of CPT. chicken DT40 Tdp1-/-;hTDP1 cells + 20 nM CPT, ATP luminescence, 48 h. Potency, µM (highest dose often 46.2 µM), for the others: at the highest dose activity change, negative = growth inhibition, most hits filed as inhibitors. 420,000 compounds, 12% hits. AID 686979, 2013; note: % is set by controls: 0 for no effect and ±100 for the full control effect; nearly all actives have a fitted effect of over 55% in size
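Chicken DT40 Tdp1-/- cells complemented with human TDP1, 400 cells/well, exposed to compounds plus 20 nM camptothecin for at least 48 h at 37 C; viability read as ATP content by CellTiter-Glo luminescence.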
TDP1 cell noCPT = qHTS for Inhibitors of human tyrosyl-DNA phosphodiesterase 1 (TDP1): qHTS in cells in absence of CPT | DT40 Tdp1-/- hTDP1 cells, no CPT, ATP luminescence, 48 h | Potency, µM (highest dose often 46.2 µM), inactives show at the highest dose activity change, negative = growth inhibition, usual class: inhibitors | 420,000 compounds, 15% hits; note: % is set by controls: 0 for no effect and ±100 for the full control effect; nearly all actives have a fitted effect of over 55% in size
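Growth of hTDP1-complemented DT40 Tdp1-knockout cells is measured by ATP luminescence after at least 48 hr compound exposure at 37 °C, with DMSO substituting for the 20 nM CPT used in the parallel screen.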
S2 tox = Viability Counterscreen for Primary qHTS for Inhibitors of ATXN expression; S2 cells (HEK-293 line with an ATXN2-luciferase reporter) viability, CellTiter-Fluor protease fluorescence, 24 h; Potency, µM (highest dose often 56.7 µM), hits mostly cytotoxic; 400,000 compounds, 0.49% hits; AID 651635, 2014; note: nearly all actives have a fitted effect of over 40% in size
* marks the source's active call; other numbers are inactive results; i = inactive; ? = inconclusive; . = not tested or not shown; [ ] = dose if it differs, or a comment. Calls come from the whole dose curve; as a rule, active = well fitted curve in the direction sought with a large enough effect; inconclusive = small, poorly fitted or top-dose-only effect, or another doubt; inactive = no such curve, though single readings can be large; an effect the other way counts as inactive or inconclusive. Potency is the fitted concentration of half-maximal effect.

SMILES	HepG2 tox	TGFb SMAD3 inh	ATXN2 expr inh	TDP1 cell CPT	TDP1 cell noCPT	S2 tox
CC(=O)NCCC(=O)N1CCCC(CNC(=O)c2ccc(-c3ccccc3)cc2)C1 (stereo unspecified)	-12.3%	-1.6%	2.6%	-5.3%	-20.0%	i
O=C(Nc1ccc2nc(SCCOc3ccccc3Cl)sc2c1)c1ccc2c(c1)OCO2	-7.6%	-0.1%	0.3%	?	?	i
Cc1ccc(-c2nc(SC(C)C(=O)N3CCCC3)n[nH]2)cc1 (stereo unspecified)	0.2%	2.8%	5.2%	-24.0%	-20.5%	i
COc1ccc(C(=O)Nc2ccc3oc(-c4cccc(F)c4)nc3c2)cc1OC	-0.6%	1.0%	0.4%	?	?	i
O=c1/c(=C/c2ccccn2)sc2n1CN(c1ccccc1)CN=2	14.2%	0.0%	7.8%	-16.6%	?	i
Oc1ccc(C[C@@H](CN2CCCC2CN2C(=S)NC[C@@H]2Cc2ccccc2)N2C[C@H](Cc3ccccc3)N(CC3CCCCC3)C2=S)cc1 (stereo partly specified)	.	.	1.3%	14.6µM*	20.6µM*	i
CCOC(=O)N1CCc2c(sc3c2c(=O)n(Cc2ccccc2)c(=O)n3Cc2cccc(C)c2)C1	-4.4%	0.9%	-20.5%	13µM*	13µM*	i
Cc1ccc(N/C(N)=N/c2nc(CSc3ccccn3)cc(=O)[nH]2)c(C)c1	-89.6%	4.8%	-19.3%	?	18.4µM*	i
CCOCCc1nnc(NC(=O)C(=O)c2cc(C)n(-c3cccc(C)c3)c2C)s1	6.8%	10.1%	7.0%	-4.0%	?	i
CCN(CC(=O)NCc1ccc(Cl)cc1)C(=O)CSc1ccccc1F	-2.4%	?	6.5%	-28.3%	?	i
O=c1cc(-c2ccc3c(c2)OCCO3)oc2ccc(Cl)cc12	-0.5%	-3.1%	82.4%	?	?	i
COc1ccc(NC(=O)c2cc(-c3ccccn3)nc3ccccc23)cc1S(=O)(=O)N(C)C	-2.4%	-9.6%	-2.2%	?	9.2µM*	?
CC(=O)OCC1OC(n2c(Br)nc3c(=O)[nH]c(N)nc32)C(OC(C)=O)C1OC(C)=O (stereo unspecified)	.	.	.	11.4%	22.2%	.
COc1cccc(CNC(=O)c2ccc(C3SCCS3)cc2)c1	-17.3%	-4.6%	3.4%	?	?	i
CCN1CCN(C(=O)C(Cc2ccccc2)NC(=O)c2ccc(Cl)c(S(=O)(=O)N(C)C)c2)CC1 (stereo unspecified)	3.6%	-15.7%	-14.0%	?	?	i
O=C(NCc1ccccc1Cl)c1ccc(CSCc2cccc(F)c2)o1	-24.3%	?	.	25.9µM*	?	.
Cc1cccnc1-c1cccc2c1OC(CNC(=O)Cn1cncn1)C2 (stereo unspecified)	.	.	.	5.0%[9.04 µM]	-3.8%	i
c1coc(C2=Nc3cccc4cccc(c34)N2)c1	-5.0%	-1.2%	-31.7%	14.6µM*	23.1µM*	i
COCCn1c(=NC(=O)c2ccc3c(c2)OCCO3)sc2cc(NC(C)=O)ccc21	4.1%	5.3%	.	?	?	.
C=CCn1c(-c2sc3nc(C)cc(C)c3c2N)n[nH]c1=S	-2.1%	-1.1%	25.6%	-19.2%	?	i
Nc1nc(CCl)nc(Nc2ccc3ccccc3c2)n1	-63.7%	?	3.77µM*	11.6µM*	14.6µM*	3.36µM*
CCN1C[C@@H]2[C@@H]3C(=O)N(C)C(=O)[C@@H]3[C@](C)(C1=O)N2C(=O)c1ccc(C(F)(F)F)cc1	26.8%	8.8%	1.7%	-15.7%	-8.4%	i
C=C1C(=O)[C@]23C[C@H]1CCC2[C@@]1(C)C(C[C@@H]3O)[C@](C)(C(=O)OC)CC[C@@H]1OC(C)=O (stereo partly specified)	5.62µM*	1µM*	2.51µM*	0.82µM*	0.92µM*	2.82µM*
CSCCC(C(=O)Nc1c(C)cccc1C)N1CCN(C/C=C/c2ccccc2)CC1 (stereo unspecified)	2.0%	?	-12.2%	?	13µM*	?
O=C(CSCC(=O)N1CCOCC1)Nc1nc(-c2ccccc2)cs1	18.1%	1.7%	23.4%	-4.8%	-10.8%	i
SMILES	HepG2 tox	TGFb SMAD3 inh	ATXN2 expr inh	TDP1 cell CPT	TDP1 cell noCPT	S2 tox
CC1=C(CC/C(C)=N/NC(N)=S)C(C)(C)CCC1	-21.0%	-17.4%	?	3.98µM*	3.16µM*	?
Cc1ccccc1OCC(=O)N(Cc1ccc(C(C)C)cc1)C1CCS(=O)(=O)C1 (stereo unspecified)	-12.1%	-0.7%	-15.0%	?	?	i
CC(Oc1ccc(S(=O)(=O)N2CCCC2)cc1[N+](=O)[O-])C(=O)NC(C)c1ccccc1 (stereo unspecified)	-0.4%	0.7%	2.5%	?	?	?
Cc1occc1C(=O)Nc1ccc([N+](=O)[O-])cc1Br	-1.5%	-15.6%	-14.7%	1.3µM*	29.1µM*	i
Cc1ccc(CC(=O)Nc2ccncc2)cc1	-10.7%	-13.4%	.	5.8µM*	4.61µM*	i
COc1ccc(S(=O)(=O)N2CCC3(CC2)CC(=O)c2ccccc2O3)cc1OC	-33.0%	6.4%	-15.9%	-1.2%	-10.0%	i
O=C(C1=C[C@@H](c2ccc(Br)cc2)C[C@@H](OCCCCO)O1)N1CCN(Cc2ccccc2)CC1	-6.3%	-21.1%	0.0%	6.51µM*	5.8µM*	?
Cc1ccc(-c2nnc(N3CCCCC3)c3ccccc23)cc1S(=O)(=O)NCC1CCCO1 (stereo unspecified)	-26.1%	?	-5.0%	18.4µM*	20.6µM*	i
CC1(C)CC(N2CCCC2)=CC(=[N+]2CCCCC2)C1	-32.0%	?	?	0.411µM*	0.259µM*	i
Cc1ccc(F)cc1-c1cc2nc(NCCCN(C)C)n(C)c(=O)c2s1	-72.2%	?	31.6µM*	23.1µM*	16.4µM*	?
Cc1cc(Br)ccc1NC(=O)COC(=O)c1ccccc1OCC(N)=O	-7.7%	-9.8%	.	-4.2%	-15.0%	.
COc1cc(C2=NOC(C(=O)NCc3cccs3)C2)cc(OC)c1OC (stereo unspecified)	-19.7%	-12.8%	-17.2%	2.31µM*	1.64µM*	i
